Source: PubChem
Most compounds without a hit are left out; they make up all but 2.1% or so of the library.
Gli-Sufu antag: antagonists of Gli-Sufu signaling; Sufu-KO-LIGHT fibroblasts, Gli luciferase reporter luminescence; inhibition, % at 5 µM; actives 0.74% (n = 340,000); AID 588413;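 active = inhibition above about 55%, limit read from the data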;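 note: 0% = DMSO-treated cells and 100% = wells with medium but no cells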
Env fusion inh: inhibitors of HIV Env-mediated cell fusion; HeLa-JRFL Env/CEM21 cell fusion, luciferase; inhibition, % at 12.3 µM; actives 1.1% (n = 360,000); AID 651610;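 active = mean replicate inhibition score of at least 50 and every replicate individually at or above 50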;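 note: 0% = plate neutral controls and 100% = maraviroc near 300 nM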
GalR3 antag: human GalR3 antagonism | O60755 | HEK293 GalR3-CNG cAMP membrane potential fluorescence; galR3 body fused to GalR1 C-terminus | inhibition, % at 3 µM | actives 0.44% (n = 360,000);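 active = inhibition above the screen-wide average plus 3 SD, cut at about 13% in these data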;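 note: forskolin and galanin both at EC90 stimulate the cells; cAMP rise reported by CNG channel membrane potential dye signal; 0% = forskolin plus galanin with DMSO and 100% = forskolin alone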
Target sequence (O60755 1-299 limits assumed): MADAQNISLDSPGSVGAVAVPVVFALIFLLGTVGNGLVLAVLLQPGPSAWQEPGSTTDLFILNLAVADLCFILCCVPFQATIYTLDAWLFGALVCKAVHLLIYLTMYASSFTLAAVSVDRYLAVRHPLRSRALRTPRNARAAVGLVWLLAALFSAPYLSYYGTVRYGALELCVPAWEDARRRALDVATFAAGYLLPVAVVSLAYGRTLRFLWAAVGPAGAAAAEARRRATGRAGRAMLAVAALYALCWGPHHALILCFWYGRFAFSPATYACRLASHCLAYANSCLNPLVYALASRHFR
aDG glyco act: increases alpha dystroglycan glycosylation | Pro5-aDG cells, alpha-DG glycosylation AlphaScreen (IIH6); 0% Pro5, 100% B10-LARGE cell signal | activation, % at 10 µM | actives 0.22% (n = 360,000) | AID 624168;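 active = activation of at least 8% versus controls, or a plate z-score of at least 8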;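 note: Pro5 are CHO cells carrying HIG-tagged alpha-DG that lacks glycosylation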
COUP-TFII inh: inhibitors of human COUP-TFII (NR2F2); HEK293T NGFI-A luciferase reporter, luminescence; inhibition, % at 8.6 µM; actives 0.7% (n = 370,000);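 active = inhibition above a per-plate cutoff, mean inhibition of test wells between control levels plus 3 SD, cut at about 38% in these data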;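 note: cells cotransfected with COUP-TFII expression vector driving the NGFI-A reporter; 0% = median of COUP-TF2 test wells and 100% = reporter-only cells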
Gli-Sufu confirm: confirmation of Gli-SUFU pathway antagonists; shares compounds with Gli-Sufu antag; Sufu-KO-LIGHT cells, Gli luciferase reporter, luminescence; inhibition, % at 5 µM; actives 40% (n = 2,500);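 active = mean inhibition at 5 µM reaching about 45%, limit read from the data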;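 note: plate controls were DMSO-treated cells for no effect and wells lacking cells for full effect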
SufuKO cytotox: cytotoxicity counter-screen for Gli-SUFU antagonists; shares compounds with Gli-Sufu antag; Sufu-KO-LIGHT cells cytotoxicity, ATP luminescence; cytotoxicity, % at 5 µM; actives 32% (n = 2,500);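 active = mean cytotoxicity at 5 µM above about 25%, limit read from the data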;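 note: cells exposed to compound overnight for roughly 16 to 18 hours; plate controls were DMSO wells with cells for no effect and medium without cells for full effect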
Wnt3a cs: counter-screen for Gli-SUFU antagonists: Wnt3a reporter inhibition; actives 20% (n = 2,500); Wnt-LIGHT cells, Wnt3a-driven luciferase reporter, luminescence; shares compounds with Gli-Sufu antag; inhibition, % at 6.25 µM; AID 651995;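 active = mean inhibition above about 25%, limit read from the data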
GalR3 conf: GalR3 (human) antagonism, confirmation | shares compounds with GalR3 antag | HEK293 GalR3 CNG cAMP biosensor, membrane potential fluorescence; galR3 fused to GalR1 carboxy tail; challenged with forskolin and galanin at EC90 | inhibition, % at 3 µM | actives 59% (n = 1,600) | AID 652245;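 active = inhibition above the primary screen's cutoff, the mean inhibition of all screened compounds plus 3 SD, cut at about 13% in these data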;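 note: 0% = forskolin plus galanin and 100% = forskolin alone with DMSO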
CNG parental: counter-screen for GalR3 antagonists: nonspecific agonists in parental HEK-CNG cells | HEK293-CNG parental cells, cAMP membrane potential fluorescence; normalised: DMSO wells 0%, forskolin wells 100% | AID 652268 | shares compounds with GalR3 antag | actives 10% (n = 1,600) | activation, % at 3 µM; in the data active = activation above about 1.3%
Gal4-VP16 ctr: inhibits VP16 reporter, flagging COUP-TFII antagonist hits; shares compounds with COUP-TFII inh; HEK293 Gal4-VP16 luciferase reporter, luminescence; inhibition, % at 8.5 µM; actives 25% (n = 2,500); AID 687007; in the data active = inhibition above about 13%
NR2F2 inh conf: confirmation of human COUP-TFII (NR2F2) inhibitors; shares compounds with COUP-TFII inh; actives 45% (n = 2,500); HEK293 NGFI-A luciferase reporter, luminescence; inhibition, % at 8.5 µM;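 active = mean inhibition over three repeats above a set limit taken from the earlier primary screen, cut at about 38% in these data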;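 note: 100% = cells given the luciferase reporter alone without the COUP-TF2 vector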
Numbers without * were called inactive; x = no result shown; [ ] = another dose, or the depositor's remark.

SMILES	Gli-Sufu antag	Env fusion inh	GalR3 antag	aDG glyco act	COUP-TFII inh	Gli-Sufu confirm	SufuKO cytotox	Wnt3a cs	GalR3 conf	CNG parental	Gal4-VP16 ctr	NR2F2 inh conf
COc1ccc(OCCC(=O)NCCN2CCOCC2)cc1	55	-4	-1	0	5	21	16	-16	x	x	x	x
Cc1noc(C)c1NC(=O)N(C)C[C@@H]1OCCCC[C@@H](C)Oc2ccc(NS(=O)(=O)c3ccc(Cl)cc3)cc2C(=O)N([C@H](C)CO)C[C@@H]1C	x	27[16.7 µM]	x	x	x	x	x	x	x	x	x	x
C[C@@H]1CN([C@@H](C)CO)C(=O)c2cccc(NS(=O)(=O)c3ccc(F)cc3)c2O[C@@H]1CN(C)S(=O)(=O)c1ccc(Cl)cc1	x	9[16.7 µM]	x	x	x	x	x	x	x	x	x	x
O=C(NC(c1cccnc1)C(F)(F)F)c1cc(COc2ccc3c(c2)CCCC3)on1 (configuration not stated)	61*	-1	15*	1	42*	59*	31*	-95	12	0	-75	10
C[n+]1c2n(c3ccccc31)N=C(c1ccc(Cl)cc1)CS2	61*	33	-4	0	54*	66*	37*	-9	x	x	6	36
C[C@@H]1CN([C@H](C)CO)C(=O)Cc2cc(NS(=O)(=O)c3ccc(Cl)cc3)ccc2O[C@@H]1CN(C)Cc1ccc(C(F)(F)F)cc1	x	6[16.7 µM]	x	x	x	x	x	x	x	x	x	x
CCN(CC)C(=O)OCCc1cc2ccccc2c(=O)o1	23	21	x	0	-18	x	x	x	1	0	x	x
CCOC(=O)C1(CCc2ccccc2)CCN(Cc2cccc3nccnc23)CC1	55	19	-9	1	5	30	4	-58	x	x	x	x
CCCc1ccc(-c2ccc(/C=C/C(=O)O)cc2)nc1	71*	61*	-1	0	98*	69*	56*	91*	x	x	91*	102*
Fc1cc2ncn(Cc3ccccc3)c2cc1F	3	x	x	0	-21	x	x	x	2	0	x	x
Cc1ccc2oc(=O)c3cnn(CC(=O)NC4CCC(C)CC4)c3c2c1 (configuration not stated)	54	-17	x	0	2	21	17	-18	x	x	x	x
COc1ccc(-c2cn(-c3ccc(OC)cc3)c3[n+]2-c2ccccc2CC3)cc1	88*	29	0	0	62*	91*	46*	26*	x	x	12	55*
COc1ccc(-c2c[n+]3c(n2-c2ccccc2)SCC3)cc1	76*	2	0	0	57*	80*	25*	42*	x	x	10	29
Cc1csc2ncnc(NC3CCN(Cc4ccccc4)CC3)c12	69*	32	96*	0	59*	75*	22	44*	108*	0	7	59*
CC(C)Cc1ccc(C(C)C(=O)Nc2cccnc2)cc1 (configuration not stated)	66*	2	-12	2	46*	45	19	19	x	x	3	41*
